In all, about 69,000 compounds went through this assay and about 8,600 (12%) showed an effect of 50% or more. This excerpt belongs to a sample that is enriched for strong results.
System: Plasmodium berghei
Assay: Screen against P. berghei liver stage (PbLuc), transformed with Luciferase, at 10uM
Type: functional, HepG2
Details: tested at 10 uM

**Q.** Which INHIBITION does the source give for `Cc1cc(NC(=O)CN(CC2CCOC2)C2CC2)no1` (stereo not drawn) here?
**A.** 21.5%

**Q.** Which INHIBITION does the source give for `CC(=O)N(Cc1ncc(C)o1)C1CCN(Cc2cc(C)on2)C1` (stereo not drawn) here?
**A.** -16%

**Q.** `N#Cc1cnc(N2CCC3(CC2)OCCO3)nc1N` was tested. Which INHIBITION did it give?
**A.** 1.61%

**Q.** Which INHIBITION does the source give for `Cc1nnc(CN(Cc2ccc3c(c2)OCO3)C2CCCCC2)o1` here?
**A.** -9.76%

**Q.** Which INHIBITION does the source give for `CC(c1ccncc1)n1cc2nc(N(C)C)[nH]cc-2c1=O` (stereo not drawn) here?
**A.** -27.5%

**Q.** With `COC(=O)C1=NOC(Cc2cc(OC)c3c(c2)OCO3)C1` (stereo not drawn) as the molecule, how does the INHIBITION read?
**A.** 10.7%

**Q.** `COc1ccccc1CCNC(=O)CNCC1CN(C)CCO1` (stereo not drawn) was tested. Which INHIBITION did it give?
**A.** 11%

**Q.** With `Cc1ncc2c(n1)CN(C(C(N)=O)c1ccccc1)CC2` (stereo not drawn) as the molecule, how does the INHIBITION read?
**A.** -40.4%

**Q.** With `Cn1cc(CNC2CCC(O)CC2)c(-c2cc3ccccc3o2)n1` (stereo not drawn) as the molecule, how does the INHIBITION read?
**A.** 72.1%

**Q.** For `COc1ccc(CC(=O)N2CCCC(n3cc(C)cn3)C2)c(OC)c1` (stereo not drawn), which INHIBITION is on record?
**A.** 7.08%

**Q.** `Cc1nc(-c2cccnc2)ncc1C(=O)N1CCCC(N(C)C)CC1` (stereo not drawn) was tested. Which INHIBITION did it give?
**A.** 21.6%

**Q.** With `c1cnc(N2CC3(CCN(Cc4ccncc4)C3)C2)nc1` as the molecule, how does the INHIBITION read?
**A.** 11.3%

**Q.** Which INHIBITION does the source give for `O=C1OCCN1CCSc1nnnn1CC(F)(F)F` here?
**A.** 42.4%

**Q.** Which INHIBITION does the source give for `CC(C)c1nc(C2CCCN2Cc2cc(=O)n(C)c(=O)n2C)no1` (stereo not drawn) here?
**A.** 33.8%

**Q.** For `c1csc(-c2nc(CN3CCCCC3Cn3cncn3)cs2)c1` (stereo not drawn), which INHIBITION is on record?
**A.** 42%

**Q.** With `CCCNc1ncc(CN2CCOC(Cc3cccc(F)c3)C2)cn1` (stereo not drawn) as the molecule, how does the INHIBITION read?
**A.** -45%

**Q.** For `Cc1ccnc(C(Nc2nccc(-c3ccc(C)nc3C)n2)C2CC2)c1` (stereo not drawn), which INHIBITION is on record?
**A.** 41.3%

**Q.** How did the INHIBITION turn out when `O=C(Cn1cc(-c2ccccc2)ncc1=O)Nc1ncc[nH]1` was run?
**A.** 81%

**Q.** `O=C(CCn1nc(-c2cccs2)oc1=O)Nc1cccc(F)c1` was tested. Which INHIBITION did it give?
**A.** 31.9%

**Q.** Which INHIBITION does the source give for `COc1nc2ccccc2cc1CN1CCC(CNS(C)(=O)=O)C1` (stereo not drawn) here?
**A.** 7.15%

**Q.** With `COCCN1C(=O)CC[C@@H]2[C@H]1CCN2C(=O)C1CCOCC1` as the molecule, how does the INHIBITION read?
**A.** 52.3%

**Q.** For `NC(=O)N1CC[C@@H]2O[C@@H](COCC(=O)N3CCCC3)CC[C@@H]21`, which INHIBITION is on record?
**A.** 15.4%

**Q.** With `Cc1ccc([C@]2(O)CC[C@H]3CN(Cc4cc(C)c(O)c(C)c4)C[C@H]32)nc1` as the molecule, how does the INHIBITION read?
**A.** 45.5%

**Q.** How did the INHIBITION turn out when `CN(C)CC(=O)NC1CC(C)(C)Cc2nc(C(C)(C)C)ncc21` (stereo not drawn) was run?
**A.** 43.6%

**Q.** Which INHIBITION does the source give for `CCc1nn(-c2cc(Oc3cc(C)ccc3C)ncn2)c(N)c1C#N` here?
**A.** 57.8%

**Q.** Which INHIBITION does the source give for `CNS(=O)(=O)CC(=O)N(Cc1c(F)cccc1Cl)C1CC1` here?
**A.** 17.1%

**Q.** `O=C(c1ccc(F)c(F)c1)N1CCN2CCCC2C1` (stereo not drawn) was tested. Which INHIBITION did it give?
**A.** 9.52%

**Q.** With `COc1cc(C(=O)Nc2nc(C)no2)ccc1OC(F)F` as the molecule, how does the INHIBITION read?
**A.** 81.1%

**Q.** How did the INHIBITION turn out when `Cc1ccc2nc(NCCN3CCOCC3)n(C)c(=O)c2c1` was run?
**A.** -22.4%

**Q.** Which INHIBITION does the source give for `CC1(C)CNC(=O)c2nc(CCCN3CCCC3)[nH]c2C1` here?
**A.** 83.2%

**Q.** With `CN(C)Cc1ccnc(C2CN(Cc3nccs3)CCO2)n1` (stereo not drawn) as the molecule, how does the INHIBITION read?
**A.** 35.2%

**Q.** `CN(Cc1cccnc1)[C@@H]1CN(C(=O)c2ccno2)[C@@H]2CCCO[C@H]12` was tested. Which INHIBITION did it give?
**A.** 50.3%

**Q.** How did the INHIBITION turn out when `COc1ccc(-c2nc(CN3CC(n4cccn4)C3)no2)cc1` was run?
**A.** 25.8%

**Q.** For `CN(C)c1nccc(C2CCN(C(=O)CO)CC2)n1`, which INHIBITION is on record?
**A.** -37%

**Q.** How did the INHIBITION turn out when `COCCNc1cc(-c2ccccc2C(N)=O)c2cc[nH]c2n1` was run?
**A.** 60.3%

**Q.** Which INHIBITION does the source give for `CC(C)CC(N)C1=NC(=C2N=CN=N2)NO1` (stereo not drawn) here?
**A.** 37.7%

**Q.** `Cc1nnc2n1CCN(C(=O)c1cnc(C3CC3)s1)C2` was tested. Which INHIBITION did it give?
**A.** 53.9%

**Q.** Which INHIBITION does the source give for `COCCN1CCCC(Cc2ccc(N3CCOCC3)nn2)C1` (stereo not drawn) here?
**A.** -0.902%

**Q.** With `CNC(=O)c1ccc(C2CN(c3cc(C)nc(N)n3)CCO2)nc1` (stereo not drawn) as the molecule, how does the INHIBITION read?
**A.** 25.855%

**Q.** How did the INHIBITION turn out when `O=C(Nc1ccc2c(c1)OCO2)Nc1cnn(C2CCOCC2)c1` was run?
**A.** 36.5%

**Q.** For `CC(C)(C)OC(=O)N1CC(=O)N(CCc2ccccc2)CC(O)C1` (stereo not drawn), which INHIBITION is on record?
**A.** 9.36%

**Q.** With `CCS(=O)(=O)N1CCC(c2nc3ccc(-c4ccccc4)cn3n2)CC1` as the molecule, how does the INHIBITION read?
**A.** 31.8%

**Q.** Which INHIBITION does the source give for `CN(C)C(=O)COCC1CN(S(C)(=O)=O)Cc2ncn(C)c21` (stereo not drawn) here?
**A.** 38.2%

**Q.** `Cc1cccc(CN2CCc3nnc(CN4CCCC4=O)n3CC2)n1` was tested. Which INHIBITION did it give?
**A.** 35.7%

**Q.** Which INHIBITION does the source give for `COc1ccc(CN2C[C@@H]3CN(Cc4ccoc4)C[C@@H]3C2=O)cc1` here?
**A.** -4.82%

**Q.** With `Cc1noc(CS(=O)(=O)C(C)C(=O)N(C)c2ccccc2)n1` (stereo not drawn) as the molecule, how does the INHIBITION read?
**A.** 50.8%

**Q.** `CCC(=O)N1CCN(Cc2cc(-c3ccncc3)nn2C)CC1` was tested. Which INHIBITION did it give?
**A.** 19.3%

**Q.** `Cc1nc2n(n1)CC(NCC(=O)Nc1cc(C)on1)CC2` (stereo not drawn) was tested. Which INHIBITION did it give?
**A.** 7.08%

**Q.** How did the INHIBITION turn out when `O=C1COC2(CCN(Cc3cccs3)CC2)CN1c1cncnc1` was run?
**A.** 67%

**Q.** With `O=C(c1ccccn1)N1CCC(S(=O)(=O)c2ccccc2)C1` (stereo not drawn) as the molecule, how does the INHIBITION read?
**A.** 45.5%

**Q.** For `CCC(=O)NC(Cc1cc(N(C)C)nc(C2CC2)n1)c1ccccc1` (stereo not drawn), which INHIBITION is on record?
**A.** 33.8%

**Q.** With `CCOC(=O)CCCNC(=O)CN1CCN(c2ncccn2)CC1` as the molecule, how does the INHIBITION read?
**A.** 1.81%

**Q.** How did the INHIBITION turn out when `CN(CC(F)(F)F)C(=O)CNC(=O)N1CCC(N2CCCC2)C1` (stereo not drawn) was run?
**A.** 30.9%

**Q.** How did the INHIBITION turn out when `COCCNC(=O)N1CCSC2(CCCCC2)C1` was run?
**A.** 52.6%

**Q.** For `NC(c1ccc(F)cc1)c1cccs1` (stereo not drawn), which INHIBITION is on record?
**A.** 55%

**Q.** Which INHIBITION does the source give for `COCCN1C(=O)CCC12CCC(NCc1nccs1)CC2` (stereo not drawn) here?
**A.** 10.5%

**Q.** How did the INHIBITION turn out when `COc1cccc(N2CCC(CNCc3cccc(C#N)c3)C2)c1` (stereo not drawn) was run?
**A.** 26.4%

**Q.** How did the INHIBITION turn out when `O=C(Nc1ccc(N2CCCC2)nc1)N1CCc2sccc2C1` was run?
**A.** -11.5%

**Q.** Which INHIBITION does the source give for `CC(=O)NCc1cc2n(n1)CCN(Cc1cccc(Cl)c1Cl)C2` here?
**A.** -26.8%

**Q.** How did the INHIBITION turn out when `CC(NC(=O)NCCCc1n[nH]c(N)c1C#N)c1ccc(F)c(F)c1` (stereo not drawn) was run?
**A.** -23.8%

**Q.** For `CN(C)C1COC2(CCN(Cc3ccncc3)CC2)C1` (stereo not drawn), which INHIBITION is on record?
**A.** 29.9%

**Q.** `COCc1cnc2n1CCN(C(=O)c1cc3cc(Cl)ccc3o1)C2C` (stereo not drawn) was tested. Which INHIBITION did it give?
**A.** 46.6%

**Q.** For `CC(C)NC(=O)CCCn1cnc2ccccc2c1=O`, which INHIBITION is on record?
**A.** 10.5%

**Q.** For `Cn1nnc(NCc2ccc(-c3ccc(Cl)cc3)o2)n1`, which INHIBITION is on record?
**A.** 49.7%

**Q.** Which INHIBITION does the source give for `COC(=O)C(NC(=O)C1CCC1)c1cc(F)ccc1F` (stereo not drawn) here?
**A.** -19.9%

**Q.** With `COCCCN1CCN(C(=O)C(c2cccc(F)c2)N(C)C)CC1` (stereo not drawn) as the molecule, how does the INHIBITION read?
**A.** 50.1%

**Q.** Which INHIBITION does the source give for `CN(C)C(=O)COCc1cncc2c1CCN(Cc1ccccc1)C2` here?
**A.** -45.5%

**Q.** How did the INHIBITION turn out when `CC(C)c1ncc(Cl)c(C(=O)N2CCN(C3CC3)CC2)n1` was run?
**A.** 40.7%

Source: ChEMBL document CHEMBL4513216, “Probing the Open Global Health Chemical Diversity Library for Multistage-Active Starting Points for Next-Generation Antimalarials” (ACS Infect Dis, 2020)
